Shown are actives, neighbours in structure and some others; about 28% of the full set was active somewhere.
PLK1 PBD inh – Plk1 polo box domain binding inhibitors, primary screen, biochemical, fluorescence polarization; AID 693, 2007; 97,000 compounds, 0.13% hits; inhibition, %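 (tested at about 20 µM)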; Plk1 PBD phosphopeptide binding; in the data active = inhibition above about 34%, passing the limit was not always enough
CYP2C9 inh – blockers of cytochrome P450 2C9 activity – biochemical, luminescence, ADME assay, primary screen | P11712 | inhibition, % at 5 µM | 96,000 compounds, 20% hits | CYP2C9 Supersomes, luciferin-H conversion;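 active = blocking of liver enzyme CYP2C9 beyond about 50% at 5 µM, limit read from the data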
CYP2C19 act – human CYP2C19 activators, primary screen, biochemical, luminescence; Cytochrome P450 2C19 (Homo sapiens), P33261; recombinant CYP2C19, luciferin-H EGE luminescence; active compounds read high; 0 = fully inhibited enzyme, 1 = untreated enzyme; activation factor at 5 µM; 96,000 tested, under 10 active;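 active = activation factor of at least 2 at 5 µM in the primary screen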
Target sequence (P33261 whole entry, looked up): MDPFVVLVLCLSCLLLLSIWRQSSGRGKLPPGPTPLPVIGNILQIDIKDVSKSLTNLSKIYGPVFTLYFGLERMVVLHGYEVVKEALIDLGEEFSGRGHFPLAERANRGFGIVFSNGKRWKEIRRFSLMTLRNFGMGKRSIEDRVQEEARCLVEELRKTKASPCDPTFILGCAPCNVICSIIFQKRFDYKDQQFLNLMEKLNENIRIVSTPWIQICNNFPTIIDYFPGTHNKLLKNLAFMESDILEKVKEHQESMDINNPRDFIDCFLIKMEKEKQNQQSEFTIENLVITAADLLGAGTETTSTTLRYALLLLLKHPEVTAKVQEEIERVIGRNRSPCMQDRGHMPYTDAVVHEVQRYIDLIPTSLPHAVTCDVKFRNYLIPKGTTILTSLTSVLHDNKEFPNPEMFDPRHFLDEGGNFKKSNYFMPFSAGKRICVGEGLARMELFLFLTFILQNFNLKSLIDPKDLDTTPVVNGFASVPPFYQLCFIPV
PLK1 kinase inh – human PLK1 kinase inhibitors, primary screen, biochemical, TR-FRET. Serine/threonine-protein kinase PLK1 (Homo sapiens), P53350. recombinant PLK1 kinase, TR-FRET peptide phosphorylation. inhibition, % at 10 µM. 97,000 compounds, 0.53% hits. AID 619, 2007;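 active = inhibition of 50% or more in the single-concentration screen; inactive = inhibition below 50%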
CYP2C19 inhib – blockers of cytochrome P450 2C19 activity – biochemical, luminescence, ADME assay, primary screen | CYP2C19 Supersomes, luciferin-H EGE luminescence, 30 min | inhibition, % at 5 µM | 96,000 compounds, 21% hits | AID 778, 2007;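 active = CYP2C19 inhibition above a set limit at 5 µM in the primary screen, cut at about 50% in these data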
CYP2C9 act – human CYP2C9 activators, primary screen, biochemical, luminescence | activation factor at 5 µM | AID 1024, 2008 | recombinant CYP2C9, luciferin-H conversion; active compounds read high; factor 1 = untreated enzyme, 0 = blocked | 96,000 compounds, 1.4% hits;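 active = activation factor of 2 or more for CYP2C9 at a 5 µM dose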
Each line names hits and unclear results; the compound was inactive in the other large screens.

CC(Oc1ccccc1)C(=O)Nc1ccc(S(=O)(=O)NCC2CCCO2)cc1 (stereo not given)	none
COc1ccccc1CN(CC(=O)NCc1ccco1)C(=O)CNS(=O)(=O)c1ccccc1	none (no result: PLK1 PBD inh, PLK1 kinase inh)
Cc1cc(=O)oc2c1c(C)nn2-c1nn[nH]n1	none
COc1ccc(CNC(=O)CN(Cc2ccc(Cl)cc2)S(=O)(=O)c2ccccc2)cc1	none
COc1cc2c(cc1OC)C(c1cccs1)N(C(=O)C(C)C)CC2 (stereo not given)	CYP2C19 inhib 62.8
O=C(c1ccccc1)c1ccc(N2CCNCC2)cc1	CYP2C19 inhib 77
COc1ccc(CCNc2oc(-c3ccccc3OC)nc2C#N)cc1	CYP2C9 inh 60, CYP2C19 inhib 92
COc1ccc(CCNC(=O)CSc2ncn[nH]2)cc1	CYP2C19 inhib 52
COC(=O)c1c(NS(=O)(=O)c2ccc3ccccc3c2)sc2c1CCCC2	CYP2C9 inh 98.5, CYP2C19 inhib 99.5
Cc1nc2ccc(CCO)cc2s1	none (no result: CYP2C9 inh, CYP2C19 act, CYP2C19 inhib, CYP2C9 act)
COc1ccc2c(c1)CC/C(=C\c1ccc(OC)c(Cn3nc(C)cc3C)c1)C2=O	CYP2C19 inhib 87.0
CCOC(=O)CN(C(=O)CSc1nnc(CNc2ccc(C)cc2C)o1)c1ccccc1	none
COc1ccc(N(CC(=O)Nc2cccc(C(=O)O)c2)S(=O)(=O)c2c(C)noc2C)cc1	CYP2C9 inh 67.6
O=C(Nc1ccccc1)C1CC(=O)N(c2ccc3c4c(cccc24)CC3)C1 (stereo not given)	CYP2C9 inh 62
COc1ccc(OC)c(-n2nnnc2SCC(=O)Nc2ccc(C(=O)N3CCCCC3)cc2)c1	CYP2C9 inh 67, CYP2C19 inhib 78
CC(=O)OCC(=O)Nc1ccc(Cl)cc1Cl	none (no result: PLK1 PBD inh, PLK1 kinase inh)
Cc1ccc(NC(=O)N2CCc3ccccc3C2)cc1	CYP2C19 inhib 92.9
CC(C)Cc1nnc(NC(=O)c2ccncc2)s1	CYP2C9 inh 95.7, CYP2C19 inhib 91.8
COc1ccc(C(=O)Nc2nc3c(s2)Cc2cc(OC)ccc2-3)cc1	none
COc1ccccc1N(C(=O)c1snc(C(N)=O)c1N)C(C(=O)NCCC(C)C)c1ccco1 (stereo not given)	none
COC(=O)c1ccc(OCC2c3cc(OC)c(OC)cc3CCN2C(=O)C2CC2)cc1 (stereo not given)	CYP2C19 inhib 70.8
CCC(CC)NC(=O)C1CCN(S(=O)(=O)c2cccs2)CC1	none
Cc1cc(NC(=O)c2c(Cl)cnn2C)no1	none
CC1CCN(S(=O)(=O)c2ccc(Cl)cc2)CC1	none
c1ccc2c(c1)[nH]c1c(NCC3CCCO3)ncnc12 (stereo not given)	CYP2C9 inh 54.2
CCOC(=O)CCc1c(C)nc(SCCCn2c(=O)[nH]c3ccccc32)c(C#N)c1C	CYP2C9 inh 64.2
CCOc1ccccc1NC(=O)c1ccc(Cl)c(NC(=O)CC(c2ccccc2)c2ccccc2)c1	CYP2C9 inh 80, CYP2C19 inhib 51
CCN(Cc1ccccc1)S(=O)(=O)c1nc2nc(C)c(C)c(C)n2n1	none (no result: PLK1 PBD inh, PLK1 kinase inh)
CCn1c(SCC(=O)Nc2nc(C)cs2)nnc1-c1ccoc1C	CYP2C19 inhib 75
CCOC(=O)c1ccc(Oc2nc(N(C)C)nc(N(C)C)n2)cc1	none
CS(=O)(=O)N(CC(=O)N1CCN(c2ccccc2)CC1)c1ccccc1Cl	none (no result: CYP2C9 inh, CYP2C19 act, CYP2C19 inhib, CYP2C9 act)
CCC(CC)C(=O)Nc1ccc(Cl)c(Cl)c1	CYP2C19 inhib 67
CC12CC3CC(C)(C1)CC(C(=O)NC1=NCCS1)(C3)C2	CYP2C19 inhib 57.6
CCOc1cc(C)nc(NCCc2ccc(OC)c(OC)c2)n1	CYP2C19 inhib 65.6
COc1ccc(-c2cc(C(F)(F)F)nc(-n3cc(Cl)cn3)n2)cc1	none
O=C(CCN1CCc2ccccc2C1)Nc1ccc2c(c1)OCO2	none
CC(C)(C)C(=O)Nc1cccc(C(=O)c2cccc(NC(=O)C(C)(C)C)c2)c1	CYP2C19 inhib 55
CCn1c(SCC(=O)Nc2nnc(C)s2)nnc1-c1ccncc1	none
Cc1coc2c(C)c3oc(=O)c4c(c3cc12)CCCC4	none (no result: PLK1 PBD inh, PLK1 kinase inh)
Nc1nnc(COc2ccccc2)s1	none (no result: CYP2C9 inh, CYP2C19 act, CYP2C19 inhib, CYP2C9 act)
Cc1ccc(C2CCN(C(=O)Nc3ccccc3)C2)cc1 (stereo not given)	CYP2C19 inhib 60.5
CCCCN(CCCNC(=O)CN1C(=O)COc2ccccc21)c1ccccc1	none (no result: PLK1 PBD inh, PLK1 kinase inh)
Cc1cc(Cl)ccc1Oc1ncc(CN2CCN(c3ccccc3)CC2)s1	none
CS(=O)(=O)N(CC(=O)O)c1ccc2c(c1)OCO2	none
CCC(=O)c1ccc(O)c(CC=C(C)C)c1	CYP2C9 inh 64, CYP2C19 inhib 58
O=C(N/N=C/c1cccc(Oc2ccccc2)c1)c1cccc(Br)c1	CYP2C9 inh 53
COC(=O)c1cc(-c2ccccc2)sc1NC(=O)CN1C(=O)c2ccccc2C1=O	none
Cc1cc(C)n(-c2ccc(C(=O)NC(C)C)cc2)n1	none
O=C1NCCN1Cc1ccc(F)cc1	none
COc1ccc(C(=O)NCc2nnc(SCC(=O)Nc3cc(C)cc(C)c3)o2)cc1OC	none
O=C(Nc1nc(-c2ccc3c(c2)OCO3)cs1)C1COc2ccccc2O1 (stereo not given)	CYP2C9 inh 80 (no result: PLK1 PBD inh, PLK1 kinase inh)
Cc1ccc(S(=O)(=O)c2cc(C#N)c(=O)[nH]c2N)cc1	none
O=C(OCc1nnc(-c2ccc(Cl)cc2)o1)c1ccc(=O)n(Cc2ccccc2)n1	none
O=C(Nc1ccc(-c2nc3cc(NC(=O)c4cccs4)ccc3o2)cc1)c1cccs1	none
Cc1noc(C)c1C(=O)N1CCN(C(=O)c2sc3cc(Cl)ccc3c2Cl)CC1	none
CCCC(c1nnnn1CC1CCCO1)N1CCN(c2nc3ccccc3s2)CC1 (stereo not given)	none (no result: CYP2C9 inh, CYP2C19 act, CYP2C19 inhib, CYP2C9 act)
CCCOc1ccc(/C=C/C(=O)Nc2ccc([N+](=O)[O-])cc2)cc1	CYP2C9 inh 59
CCN(CC)CCc1c(C)[nH]c(C(=O)OCc2ccccc2)c1C	none
C=CCn1c(SCC(=O)Nc2sccc2C(N)=O)nc2sc(CC)cc2c1=O	CYP2C9 inh 66.1
CCOc1ccc(C(=O)N2CCN(c3cccc(C)c3C)CC2)cc1	none
CCOC(=O)c1sc(N)c(C#N)c1CSc1nnc(C2CC2)n1N	CYP2C9 inh 74.1, CYP2C19 inhib 87.9
